Assay [1] is described as follows: resazurin metabolic signal in HepG2 cells – cell-based, resazurin fluorescence, 24 h, PK04 Diversity Set, profiling panel (AID 1172). Also: test concentration not given here. Particulars: HepG2 viability, higher = more signal.
A short description of assay [2]: budding yeast growth changes without added modifier – OD600, strain BY4716, 24 h, basal condition, primary screen (AID 1173). Particulars: S. cerevisiae BY4716 growth, OD600, 24 h; higher = more signal, called active from +8 up or from −8 down.
The nature of assay [3]: viability profiling in MM1S myeloma cells – cell-based, resazurin fluorescence, basal, 24 h, PK04 Diversity Set, profiling panel (AID 1174).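 Also: MM1S multiple myeloma cell line; test concentration not given here.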 Particulars: higher = more signal, called active from +8 up or from −8 down.
The target of assay [4] is Dihydroorotate dehydrogenase (quinone), mitochondrial (Plasmodium falciparum (isolate 3D7)) (UniProt Q08210). The assay can be described thus: inhibition of P. falciparum DHODH – biochemical, C-terminal His tag, absorbance 600 nm, primary screen (AID 1175).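 Also: recombinant parasite enzyme with a five histidine tag at its C terminus; test concentration not given here.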 As to conditions: PfDHODH enzyme, DCIP absorbance 600 nm; higher = more signal, called active from +8 up or from −8 down.
Chain of Dihydroorotate dehydrogenase (quinone), mitochondrial (Plasmodium falciparum (isolate 3D7)) (Q08210 whole entry, looked up): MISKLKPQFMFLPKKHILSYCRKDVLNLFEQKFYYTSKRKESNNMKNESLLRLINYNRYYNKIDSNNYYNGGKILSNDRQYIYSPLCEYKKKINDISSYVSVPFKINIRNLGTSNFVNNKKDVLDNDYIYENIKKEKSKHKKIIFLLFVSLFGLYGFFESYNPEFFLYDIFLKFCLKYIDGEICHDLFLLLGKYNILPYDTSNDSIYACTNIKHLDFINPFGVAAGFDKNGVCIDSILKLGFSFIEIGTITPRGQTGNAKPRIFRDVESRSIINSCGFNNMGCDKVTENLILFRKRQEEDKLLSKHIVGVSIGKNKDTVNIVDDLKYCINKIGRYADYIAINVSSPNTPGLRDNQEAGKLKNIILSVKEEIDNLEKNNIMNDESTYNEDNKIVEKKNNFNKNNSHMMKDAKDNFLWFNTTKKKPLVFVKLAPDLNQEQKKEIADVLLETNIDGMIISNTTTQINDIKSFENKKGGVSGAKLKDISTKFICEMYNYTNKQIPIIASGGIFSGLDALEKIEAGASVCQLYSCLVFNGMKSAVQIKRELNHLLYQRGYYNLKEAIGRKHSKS

Assay [5] can be described thus: inhibition of PAO1 biofilm formation – strain PAO1, LB-PBS medium, absorbance 600 nm, primary screen (AID 1176). Also: test concentration not given here. As to conditions: P. aeruginosa PAO1 growth/biofilm, A600, 12 h; higher = more signal.
Assay [6] is described as follows: growth modulation of vineyard yeast isolate – strain RM11-1a, OD600, basal, 24 h, primary screen (AID 1177).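 Also: cultures grown under basal conditions with no added stressor; test concentration not given here.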 As to conditions: S. cerevisiae RM11-1a growth, OD600, 24 h; higher = more signal, called active from +8 up or from −8 down.
Assay [7] can be described thus: growth of efflux-deficient E. coli DRC39 – strain DRC39, OD650, 24 h, E. coli filamentation inducers, primary screen (AID 1178).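 Also: growth measured as culture turbidity by optical density at 650 nm; test concentration not given here.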 Particulars: E. coli DRC39 acrAB, higher = more signal, called active from +8 up or from −8 down.
The nature of assay [8]: growth of efflux-deficient E. coli DRC39 – strain DRC39, OD650, 48 h, E. coli filamentation inducers, primary screen (AID 1179).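 Also: screen aims at cell division blockers that make cells filament.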 As to conditions: E. coli DRC39 delta-acrAB growth, higher = more signal, called active from +8 up or from −8 down.
Assay [9] in a line: viability profiling in RPMI8226 myeloma cells – cell-based, resazurin fluorescence, basal, 24 h, PK04 Diversity Set, profiling panel (AID 1180).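 Also: RPMI8826 multiple myeloma cell line at 5000 cells per well; test concentration not given here.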 As to conditions: higher = more signal.
The target in assay [10] is E3 ubiquitin-protein ligase XIAP (Homo sapiens) (UniProt P98170). The assay can be described thus: small molecules binding XIAP protein – biophysical, small-molecule microarray, fluorescence 635 nm, primary screen (AID 1181).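 Also: score merges 667 nm emission and signal to noise over triplicate slides.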 As to conditions: higher = more signal.
Chain of E3 ubiquitin-protein ligase XIAP (Homo sapiens) (P98170 whole entry, looked up): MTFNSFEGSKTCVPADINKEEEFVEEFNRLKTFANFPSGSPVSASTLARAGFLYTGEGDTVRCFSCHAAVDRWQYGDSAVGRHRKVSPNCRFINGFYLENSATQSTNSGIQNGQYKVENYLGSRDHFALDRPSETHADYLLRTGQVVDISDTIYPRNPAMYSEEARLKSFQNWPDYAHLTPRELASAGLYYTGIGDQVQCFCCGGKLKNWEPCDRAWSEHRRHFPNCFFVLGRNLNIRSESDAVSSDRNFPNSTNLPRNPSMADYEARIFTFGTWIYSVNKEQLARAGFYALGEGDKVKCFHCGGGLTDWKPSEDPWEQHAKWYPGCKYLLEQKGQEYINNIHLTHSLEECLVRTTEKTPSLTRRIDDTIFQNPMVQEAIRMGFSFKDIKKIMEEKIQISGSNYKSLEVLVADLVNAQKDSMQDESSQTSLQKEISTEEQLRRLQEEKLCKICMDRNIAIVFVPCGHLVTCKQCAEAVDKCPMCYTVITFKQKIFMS

Activity calls are given as the source filed them. Unless noted, no rule for the calls is given here.

On to `CO[C@@H]1COC(=O)CC=C[C@H](C)[C@H](OC)COC(=O)[C@H](C)NC(=O)CC=C[C@H]1C`, for which the z-score in [1] is 0.774; in assay [2], -0.486 (inactive); in assay [3] it was 0.978 (inactive); in assay [5], -0.638 (inactive); in assay [6] it was -0.363 (inactive); in assay [7], 0.853 (inactive). For the same molecule, the z-score is -0.0907 (inactive) in assay [8] and 0.453 in assay [9]. In addition, the composite z-score is -0.165 (inactive) in assay [4] and 0.0264 in assay [10].
As for `CCOC(=O)[C@H](CC(C)C)NC(=O)CCC1CC(OC(=O)NCc2cccc3ccccc23)CC2(CCCC(COC(=O)NCCCN3CCCC3=O)O2)O1` (stereo not given in full), the z-score in assay [1] was 0.281; in assay [2], -0.761 (inactive); in assay [3], 0.826 (inactive); in assay [5], -0.47 (inactive); in assay [6] it was 0.209 (inactive); in [7] it was -0.134 (inactive). The z-score in [8] was 0.323 (inactive); in [9], -0.241. Further, the composite z-score in assay [4] was 0.0067 (inactive); in [10] it was -0.104.
Regarding `O=C(NN=C1C[C@@H](O)[C@@H](O)[C@@H]2[C@@H]3C(=O)N(C[C@@H]4CCCO4)C(=O)[C@@H]3CC[C@H]12)OCc1ccccc1`, the z-score was -0.136 in assay [1]; 0.267 (inactive) in assay [2]; -0.239 (inactive) in assay [3]; -0.531 (inactive) in assay [5]; -0.0555 (inactive) in [6]; 0.593 (inactive) in assay [7]. Further, the z-score in assay [8] was 0.191 (inactive); in [9], 0.664. Besides, the composite z-score in assay [4] was -0.02 (inactive); in assay [10], 0.0451.
Regarding `CC(C)(C)N1C(=O)[C@H]2[C@H]3[C@H](O)[C@H](O)CC(=O)[C@@H]3CC[C@H]2C1=O`, the z-score in [1] was -0.0291; in assay [2], -0.693 (inactive); in assay [3] it was -0.0757 (inactive); in assay [5], 0.27 (inactive); in [6], -0.736 (inactive); in assay [7], -0.268 (inactive). Further, the z-score in assay [8] was -0.653 (inactive); in [9] it was -0.0415. For the same molecule, the values for the composite z-score in assay [4] and in assay [10] were -0.251 (inactive) and -0.177, respectively.
With `O=C(NN=C1C[C@@H](O)[C@@H](O)[C@@H]2[C@@H]3C(=O)N(Cc4ccccc4)C(=O)[C@@H]3CC[C@@H]12)OCc1ccccc1`, the z-score in assay [1] was 0.348; in [2] it was -1.17 (inactive); in assay [3] it was 0.0873 (inactive); in assay [5] it was 0.352 (inactive); in [6], -0.139 (inactive); in assay [7], 0.851 (inactive). Moreover, the z-score in assay [8] was 0.279 (inactive); in [9], 0.131. Moreover, the composite z-score in [4] is -1.65 (inactive); in [10], -0.0344.
In the case of `COC(=O)[C@H](C)NC(=O)CCC1CC(OC(=O)NCCc2ccc(F)cc2)CC2(CCCC(COC(=O)NCc3cccc(C(F)(F)F)c3)O2)O1` (stereo not given in full), the z-score in assay [1] was -0.0701; in assay [2], 1.05 (inactive); in [3] it was 0.045 (inactive); in [5], 0.59 (inactive); in assay [6] it was 0.744 (inactive); in assay [7] it was 0.696 (inactive). Besides, the results for the z-score in [8] and in [9] were 0.602 (inactive) and 0.436, respectively. For the same molecule, the figures for the composite z-score in [4] and in [10] were -0.302 (inactive) and 0.103, respectively.
For the molecule `COC(=O)CC=C[C@@H](C)[C@@H](C=NOC[C@@H](O)[C@H]1O[C@@H]2OC(C)(C)O[C@@H]2[C@H]1O)NS(=O)(=O)c1ccc(C)cc1`, the z-score in assay [1] was -0.687; in assay [2], 0.185 (inactive); in assay [3], -0.502 (inactive); in assay [5], 0.453 (inactive); in [6] it was 0.0095 (inactive); in assay [7] it was -0.336 (inactive). Besides, the z-score in assay [8] was 0.447 (inactive); in assay [9] it was -0.609. Besides, the composite z-score in assay [4] is -0.241 (inactive); in [10], -0.0445.
For the molecule `CC(C)=CCCC(C)=CCON=C1C[C@@H](O)[C@@H](O)[C@@H]2[C@@H]3C(=O)N(Cc4ccccc4)C(=O)[C@@H]3CC[C@H]12`, the z-score in assay [1] was 1.17; in assay [2], -2.99 (inactive); in assay [3], 1.14 (inactive); in assay [5] it was 0.507 (inactive); in [6] it was -1.28 (inactive); in assay [7], -0.366 (inactive). Also, the figures for the z-score in assay [8] and in assay [9] were 0.167 (inactive) and 0.369, respectively. The composite z-score in assay [4] was -0.88 (inactive); in assay [10], -0.177.
Take `CCc1cc2c(nc1CC)CCN(CCC(C)=NOC[C@H]1O[C@H](c3ccccc3)C=C[C@@H]1Oc1ccc(OC)cc1)C2`: the z-score in assay [1] was 0.0523; in assay [2], -1.75 (inactive); in [3], 0.22 (inactive); in assay [5], -0.197 (inactive); in assay [6] it was -0.409 (inactive); in assay [7], -1.58 (inactive). Further, the z-score in assay [8] is -1.43 (inactive); in assay [9], 0.218. For the same molecule, the composite z-score was -3.81 (inactive) in assay [4] and -0.23 in assay [10].
In the case of `O=C1C=C[C@@H](O)[C@@H]2[C@@H]3C(=O)N(c4ccc(F)cc4F)C(=O)[C@@H]3CC[C@@H]12`, the z-score in assay [1] is -0.862; in assay [2] it was -1.76 (inactive); in assay [3] it was -0.138 (inactive); in assay [5] it was 0.565 (inactive); in [6], -2.01 (inactive); in [7] it was -0.664 (inactive). In addition, the z-score in assay [8] is -0.52 (inactive); in assay [9], -0.956. For the same molecule, the composite z-score in [4] is -1.11 (inactive); in [10] it was -0.102.
As for `CCOC(=O)NN=C1C[C@@H](O)[C@@H](O)[C@@H]2[C@@H]3C(=O)N(Cc4ccc5c(c4)OCO5)C(=O)[C@@H]3CC[C@H]12`, the z-score in assay [1] was 0.514; in [2], 0.923 (inactive); in [3], -0.343 (inactive); in assay [5] it was -0.981 (inactive); in assay [6], 0.169 (inactive); in [7] it was 0.298 (inactive). The z-score was 0.19 (inactive) in [8] and 0.3 in assay [9]. Besides, the composite z-score in [4] is 0.005 (inactive); in assay [10], -0.0294.
On to `CO[C@H]1COC(=O)[C@@H](Cc2ccccc2)NC(=O)[C@@H](C)COC(=O)CCC[C@@H]1C`, for which the z-score in assay [1] is 0.464; in assay [2], -0.916 (inactive); in [3], 1.18 (inactive); in [5], -1.24 (inactive); in assay [6] it was -0.726 (inactive); in assay [7], 0.285 (inactive). For the same molecule, the z-score in assay [8] is 1.39 (inactive); in assay [9], 0.759. Further, the results for the composite z-score in assay [4] and in [10] were -1.7 (inactive) and -0.0918, respectively.
Take `C[n+]1ccc(-c2ccc(CO)cc2)cc1`: the z-score is -0.557 in assay [1]; 0.11 (inactive) in assay [2]; -0.404 (inactive) in assay [3]; -0.407 (inactive) in assay [5]; -0.142 (inactive) in assay [6]; 0.207 (inactive) in assay [7]. In addition, the z-score is -0.0742 (inactive) in assay [8] and -0.674 in assay [9]. Moreover, the composite z-score was -10 (active) in assay [4] and 0.433 in assay [10].

For the origin of these results see PubChem BioAssay.
